# Experimental data taken from PubChem BioAssay (NCI).
# Compounds without any hit were thinned out: in the full panel of roughly 83,000, 20% have a hit.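 Activity criterion: percent growth below 10, measured after cells in 96-well plates were exposed to a single compound concentration for 48 hours.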 Values without a mark were called inactive. The source made the active and inactive calls.
# Legend:
# Assay in all cases: NCI-60 one-dose screen, 48 h (100 = growth as untreated, 0 = no growth, -100 = all killed)
# Conditions in all cases: 10 µM unless noted
# NCI-H23 lung = test system: NCI-H23 lung
# NCI-H226 lung = test system: NCI-H226 lung
# NCI-H322M lung = test system: NCI-H322M lung
# HOP-62 NSCLC = test system: HOP-62 NSCLC
# NCI-H460 lung = test system: NCI-H460 lung
# HOP-92 NSCLC = test system: HOP-92 NSCLC
# NCI-H522 lung = test system: NCI-H522 lung
# A549/ATCC NSCLC = test system: A549/ATCC NSCLC
# 786-0 renal = test system: 786-0 renal
# COLO 205 colon = test system: COLO 205 colon
# DU-145 prostate = test system: DU-145 prostate
# K-562 leukemia = test system: K-562 leukemia
# MALME-3M melanoma = test system: MALME-3M melanoma
# MDA-MB-231 breast = test system: MDA-MB-231 breast
# RXF 393 renal = test system: RXF 393 renal
# SF-268 CNS = test system: SF-268 CNS
# SF-295 CNS = test system: SF-295 CNS
# SF-539 CNS = test system: SF-539 CNS
# UACC-257 melanoma = test system: UACC-257 melanoma
# M14 melanoma = test system: M14 melanoma
SMILES,growth (NCI-H23 lung),growth (NCI-H226 lung),growth (NCI-H322M lung),growth (HOP-62 NSCLC),growth (NCI-H460 lung),growth (HOP-92 NSCLC),growth (NCI-H522 lung),growth (A549/ATCC NSCLC),growth (786-0 renal),growth (COLO 205 colon),growth (DU-145 prostate),growth (K-562 leukemia),growth (MALME-3M melanoma),growth (MDA-MB-231 breast),growth (RXF 393 renal),growth (SF-268 CNS),growth (SF-295 CNS),growth (SF-539 CNS),growth (UACC-257 melanoma),growth (M14 melanoma)
CCCCNCCCCCNc1cc(OC)cc2cccnc12,101%,96.5%,106%,88%,106%,49.2%,94%,95.9%,90.1%,93.7%,120%,76.8%,80.8%,87.3%,87.7%,95%,96.1%,92.8%,93.1%,97.1%
COc1ccc(Nc2nnc(-c3ccc(OC)c(OC)c3)o2)cc1,74.1%,85.3%,87.4%,84.9%,100%,66.4%,62.8%,83.9%,91.9%,99.5%,90.9%,80.2%,106%,55.7%,102%,80.8%,101%,92.1%,102%,100%
Nc1ncnc2c1N=C(c1ccc(Br)cc1)CC(c1cccc(Nc3ccnc4cc(C(F)(F)F)ccc34)c1)N2 (stereo not drawn),62.7%,67.3%,95.6%,60.1%,59.1%,41.4%,74%,55.2%,53.7%,54.6%,85.6%,23%,76.8%,55.9%,38.5%,55.5%,52.2%,70.8%,66.6%,60.1%
O=C1NC2(Nc3ccccc31)C(=O)Nc1c(Cl)cc(Cl)cc12 (stereo not drawn),104%,93.8%,110%,84.7%,102%,106%,103%,110%,103%,119%,117%,99.4%,102%,94.9%,115%,96.8%,101%,100%,110%,101%
O=c1[nH]c(Cc2nc3ccccc3s2)nc2cc(Br)ccc12,86.1%,76.8%,88.8%,37.6%,53.3%,84.9%,58.7%,61%,68%,88.3%,70.5%,23.2%,90.7%,65.6%,104%,61%,76.5%,90.3%,72.2%,35.2%
Cn1ccnc1C(=O)/C=C/c1ccc(C(=O)Nc2ccccc2O)cc1,30.6%,63.4%,45.3%,12.7%,8.78% (active),81.4%,60.4%,31.2%,9.95% (active),,45.6%,7.38% (active),57.8%,46.2%,21.7%,13.2%,6.78% (active),-19.3% (active),48.6%,71.5%
COc1ccc(-c2ccc(-c3ccc(C(=N)N)cc3)s2)cc1Cl,61.4%,92.8%,-35.5% (active),34.5%,-66.4% (active),75.8%,-36.1% (active),-48.2% (active),-83.1% (active),,-87.5% (active),-36.8% (active),57.5%,-60.7% (active),60.7%,20%,-37.5% (active),-59% (active),88.1%,38.6%
COc1cc2nc3cc([N+](=O)[O-])ccc3c(NCCNCC(C)O)c2cc1OC (stereo not drawn),-27.8% (active),-11.1% (active),-11.9% (active),-19.2% (active),-40.2% (active),-42.1% (active),-26.6% (active),-26.8% (active),-3.6% (active),-76.6% (active),-7.42% (active),0.179% (active),-74.1% (active),-39.5% (active),-56% (active),-15.4% (active),17.1%,-21.6% (active),-56% (active),-66.1% (active)
Cc1cccc(/C=C2\CN(C(=O)OC(C)(C)C)C/C(=C\c3cccc(C)c3)C2=O)c1,92.7%,99.6%,95.8%,96.9%,110%,87.3%,63.8%,97.4%,94.6%,115%,106%,5.44% (active),90.6%,98.8%,128%,94.1%,101%,104%,94.7%,90.5%
COC(=O)c1nc(-c2ccc(C)cc2)oc1S(=O)(=O)c1cccc(OC)c1,92.6%,87%,93.3%,96.2%,104%,79.6%,33.8%,97.5%,85.2%,,104%,11.6%,-12.3% (active),94.1%,77%,92.8%,104%,101%,97.5%,90.4%
C#CCOc1ccc2ncnc(Nc3ccc(NC(=O)C=C)cc3)c2c1,2.09% (active),97.7%,69.5%,78.5%,24.1%,-36.8% (active),-75.7% (active),80%,-37.7% (active),-57.6% (active),-29.8% (active),-35.7% (active),-74.4% (active),-71.7% (active),-80.6% (active),6.18% (active),83.2%,-10.4% (active),-26.3% (active),-52.4% (active)
N#Cc1nc(-c2ccc(Cl)cc2)oc1S(=O)(=O)N1CCN(c2ccc(F)cc2)CC1,88.6%,94.9%,94%,96.4%,104%,99.3%,65.9%,98.6%,99.5%,,97.3%,24.6%,92.6%,103%,109%,97.6%,101%,98.3%,94.5%,95%
COC(=O)[C@@H](CCCCNC(=O)[C@]12CCC(C)(C)C[C@@H]1C1=CC[C@@H]3[C@@]4(C)C/C(=C/c5ccco5)C(=O)C(C)(C)[C@@H]4CC[C@@]3(C)[C@]1(C)CC2)NC(=O)[C@]12CCC(C)(C)C[C@@H]1C1=CC[C@@H]3[C@@]4(C)C/C(=C/c5ccco5)C(=O)C(C)(C)[C@@H]4CC[C@@]3(C)[C@]1(C)CC2,106%,103%,93.9%,104%,107%,114%,94.1%,100%,104%,,115%,95.8%,102%,92.4%,119%,104%,101%,97.1%,100%,107%
COc1cc2c(cc1OCCCN1CCN(CCCOc3cc4c(cc3OC)C(=O)N3CC(F)(F)C[C@H]3C=N4)CC1)N=C[C@@H]1CC(F)(F)CN1C2=O,54%,95.5%,97.9%,97.4%,27%,10.8%,-14.3% (active),94.4%,86.2%,,16.3%,36.5%,89%,85.3%,86.2%,14.6%,30.6%,51%,85.3%,70.2%
COc1ccc(/C=C/C(=O)c2ccc(Nc3ccnc4cc(Cl)ccc34)cc2)cc1,76.2%,123%,131%,72.3%,101%,37.9%,73.3%,103%,72.8%,117%,103%,45%,142%,80.7%,13.5%,100%,77.4%,86.8%,102%,87.8%
Ic1ccc(OCCCCn2ccnc2)cc1,66.6%,80.5%,85.3%,72.3%,92.5%,34.7%,67.4%,78.1%,83.7%,,81.2%,37.6%,1.9% (active),68.6%,67.1%,83.3%,77.9%,83.8%,64.3%,49.6%
